Assay outcomes (PubChem BioAssay)
This is a sample that favours compounds with a hit; in the whole collection about 6.6% have one here.
KB-V1 MDR tox: qHTS assay for MDR1-selective chemotherapeutics: Primary screen using the drug-selected MDR subline cells KB-V1. KB-V1 MDR cells viability, CellTiter-Glo, 72 h. Potency, µM (titrated, usually from 46.1 µM), hits mostly cytotoxic. actives 3.4% (n = 400,000); also: % is scaled to controls: 0 for no effect and ±100 for the full control effect; nearly all actives have a fitted effect of over 60% in size
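In this primary screen, KB-V1 cells overexpressing P-gp are incubated with library compounds (lowest to highest concentration) for 72 h at 37 degrees C before a luminescent ATP viability read.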
TSG101-PTAP inh: qHTS Assay for Iinhibitors of HIV-1 Budding by Blocking the Interaction of PTAP/TSG101; Tumor susceptibility gene 101 protein (Homo sapiens), Q99816; Potency, µM (highest dose often 115 µM), without a hit: at the highest dose activity change, negative = inhibition, usual class: inhibitors; 340,000 tested, under 10 active; Fluorescence polarization, FITC-PTAP peptide / Tsg101 binding; active = well fitted inhibition curve with a large enough effect in the main read-out, with a control signal flat, not every such curve was filed as active; inconclusive = small, poorly fitted or top-dose-only effect, or effect the other way, or a change in a side signal; inactive = no such curve, though single readings can be large or run the other way; also: % of control where 0% means no effect
Target sequence (Q99816 whole entry, looked up): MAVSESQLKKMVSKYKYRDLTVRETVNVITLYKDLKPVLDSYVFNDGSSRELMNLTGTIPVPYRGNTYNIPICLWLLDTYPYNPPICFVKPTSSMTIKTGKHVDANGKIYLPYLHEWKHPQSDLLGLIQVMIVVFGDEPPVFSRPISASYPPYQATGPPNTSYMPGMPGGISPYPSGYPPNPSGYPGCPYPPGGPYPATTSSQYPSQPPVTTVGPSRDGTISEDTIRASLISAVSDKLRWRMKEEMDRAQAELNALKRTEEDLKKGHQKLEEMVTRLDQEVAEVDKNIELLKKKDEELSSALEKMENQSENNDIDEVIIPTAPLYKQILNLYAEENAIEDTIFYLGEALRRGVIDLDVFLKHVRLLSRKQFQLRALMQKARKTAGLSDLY
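Fluorescence polarization binding of Tsg101 binding domain (10 uM final) to FITC-labeled PTAP peptide (50 nM final) in HEPES pH 7.5 buffer with NaCl, Tween 20, EDTA, TCEP. Compounds added before peptide; binding 20 min at RT.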
SW480 rereplic: A quantitative high throughput screen for small molecules that induce DNA re-replication in SW480 colon adenocarcinoma cells. SW480 DNA re-replication, Hoechst DNA content imaging, 48 h. Potency, µM (highest dose often 46.1 µM), inactives show top-dose re-replication activation, most hits filed as activators. actives 1.8% (n = 340,000); also: % of control where 0% means no effect; nearly all actives have a fitted effect of over 55% in size
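Cells (250 per well) received 23 nL compound or DMSO by pin tool and were kept 48 hr at 37 C, 5% CO2. Nuclei were then stained with Hoechst for 40 min and scanned for DNA content.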
MCF10A rereplic: A quantitative high throughput screen for small molecules that induce DNA re-replication in MCF 10a normal breast cells. MCF 10A DNA re-replication, Hoechst nuclear intensity, 48 h. Potency, µM (doses to about 46.1 µM), for inactives: at the highest dose activity, positive = re-replication, usual class: activators. actives 2.9% (n = 350,000). AID 624296, 2012; also: % of control where 0% means no effect; nearly all actives have a fitted effect of over 50% in size
KB-3-1 cytotox: qHTS assay for MDR1-selective chemotherapeutics: Primary screen using the parental adenocarcinoma cell KB-3-1; KB-3-1 viability, CellTiter-Glo ATP luminescence, 72 h; Potency, µM (doses to about 46.1 µM), hits mostly cytotoxic; actives 1.4% (n = 400,000); AID 1347075, 2019; also: % is scaled to controls: 0 for no effect and ±100 for the full control effect; nearly all actives have a fitted effect of over 60% in size
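Using CellTiter-Glo luminescence, growth of non-resistant KB-3-1 adenocarcinoma cells is assessed 72 h after pin-tool compound addition at 37 °C. Normalized responses across the concentration series yield fitted curves.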
RGS4 inh: Inhibitors of Regulator of G Protein Signaling (RGS) 4: qHTS; Regulator of G-protein signaling 4 (Homo sapiens), P49798; Transcreener GDP fluorescence polarization, RGS4-accelerated GTP hydrolysis; Potency, µM (highest dose often 114 µM), without a hit: top-dose activity change, negative = inhibition, actives largely listed as inhibitors; actives 0.039% (n = 390,000); AID 504845, 2011; also: % is scaled to controls: 0 for no effect and ±100 for the full control effect; nearly all actives have a fitted effect of over 75% in size
Target sequence (P49798 whole entry, looked up): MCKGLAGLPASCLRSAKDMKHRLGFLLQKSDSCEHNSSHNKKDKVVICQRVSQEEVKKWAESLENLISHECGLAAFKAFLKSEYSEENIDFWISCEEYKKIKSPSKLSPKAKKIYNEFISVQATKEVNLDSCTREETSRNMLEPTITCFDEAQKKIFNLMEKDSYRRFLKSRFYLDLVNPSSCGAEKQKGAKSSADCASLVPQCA
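MLSMR compounds (23 nl, pin-transferred) preincubated 10 min at room temperature with a 500nM (2x) first reagent, then RGS4 at 900nM (2x) plus Transcreener GDP mix added; fluorescence polarization (620/688 nm) read before and after 90 min at 30 °C.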
* hit, by the source's call; i = inactive; u = inconclusive; x = not tested or not shown; [ ] = another dose, or the depositor's remark. Unless noted, calls follow the shape of the dose curve; as a rule, active = well fitted curve in the direction sought with a large enough effect; inconclusive = small, poorly fitted or top-dose-only effect, or another doubt; inactive = no such curve, though single readings can be large; an effect the other way counts as inactive or inconclusive. Potency is read from the fitted curve at half-maximal effect.

SMILES	KB-V1 MDR tox	TSG101-PTAP inh	SW480 rereplic	MCF10A rereplic	KB-3-1 cytotox	RGS4 inh
CC(C)CNC(=S)NNC(=O)c1csc2c1CCCC2	i	-1%	0%	-6%	i	0%
COc1ccc(NC(=O)c2c(C)oc3ccc(O)c(CN4CCC(C)CC4)c23)cc1Cl	i	x	x	x	i	-11%
CC1=Nc2cc(C(=O)NCCc3ccc(Cl)cc3)ccc2Sc2ccc(C)cc21	x	x	x	x	x	10%
Cc1nnsc1S(=O)c1ccc(Cl)c(Cl)c1 (configuration not stated)	u	-2%	u	u	u	-14%
Cc1c(/C=N/NC(=O)CNc2ccccc2)c2ccccn2c1C(=O)c1ccc(Cl)cc1	2.3µM*	-6%	-18%	7%	i	-8%
CC(=O)c1cccc(-c2ccnc3c2CC(C(=O)NCCC(F)(F)F)O3)c1 (configuration not stated)	u	x	x	x	7.3µM*	x
Nc1c(Cl)cc(N=Nc2ccccc2)cc1Cl	i	-7%	21%	23µM*	i	-1%
Cc1c(Cl)cccc1NC(=O)CC(c1ccc(F)cc1)N1Cc2ccccc2C1=O (configuration not stated)	x	x	x	x	x	28%
CC(C)c1c(C(=O)N/N=C/c2cccc(OCc3ccccc3)c2)nnn1-c1nonc1N	i	-8%	-17%	16µM*	i	14%
CCc1ccc(NC(=O)CCc2ccc(C)o2)cc1	i	-1%	u	16µM*	u	19%
COc1cc(/C=C/c2cc[n+](C)cc2)ccc1OCC(=O)Nc1ccccc1	u	-11%	18µM*	7%	i	-14%
COc1cccc(-c2cc(=O)c3cc(NC(C)=O)ccc3[nH]2)c1	i	-6%	16µM*	23µM*	i	-5%
CCC(=O)NCc1cc(-c2nn(C)c(=O)c3ccccc23)ccc1C	u	-4%	0%	12%	i	30%
CCOC(=O)c1ccc(NC(=O)Nc2ccc3c(c2)OCCO3)cc1	15µM*	-4%	3%	-4%	u	-11%
CCCCNc1c(-c2ccc(SC3CCCCC3)c(OC)c2)nc2ccc(C)cn12	u	-6%	u	10µM*	u	-12%
CSc1ccccc1NC(=O)CN(C)C(=O)C1CCN(C(=O)Nc2ccccc2)CC1	i	2%	2.3µM*	15%	i	-6%
N#C/C(=N\Nc1c(Cl)cccc1Cl)C(=O)NN	8.2µM*	2%	-3%	-14%	15µM*	-11%[11.4 µM]
COC(=O)c1ccc(Cl)cc1NC(=O)N1CC=C(c2c[nH]c3ccccc23)CC1	i	x	x	x	i	-28%
Cc1cccc(CNC(=O)C2CCN(c3nc4ccc(Cl)cc4[nH]3)CC2)c1	i	x	x	x	i	23%
CC(C)c1ccc(C2c3c(-c4ccccc4O)n[nH]c3C(=O)N2CCc2ccccc2)cc1 (configuration not stated)	x	x	x	x	x	12%
c1ccc2cnccc2c1	i	x	x	x	i	x
OC(Br)C(O)C(O)N1CCCc2ccccc21 (configuration not stated)	i	x	x	x	i	x
Cc1ccc2nc(-c3ccccc3)cc(C(=O)NNC(=O)c3csc(N4CCOCC4)n3)c2c1	21µM*	0%	-3%	17%	i	5%
O=S(=O)(Nc1c(S(=O)(=O)c2ccccc2)c2nc3ccccc3nc2n1C1CCCCC1)c1ccccc1	i	-8%	14%	2.9µM*	i	u
COc1ccccc1-c1sc2cc3c(cc2c1-c1ccc(OCCN2CCCCC2)cc1)OCO3	u	-2%	5%	10µM*	u	2%
SMILES	KB-V1 MDR tox	TSG101-PTAP inh	SW480 rereplic	MCF10A rereplic	KB-3-1 cytotox	RGS4 inh
O=C(/C=C/Nc1cccc(C(F)(F)F)c1)c1ccc(Oc2ncccn2)cc1	21µM*	0%	-36%	0%	i	-14%
COc1ccc(C2Cc3ccccc3C(=O)O2)cc1 (configuration not stated)	u	-3%	21µM*	-3%	i	-14%
Cc1ccc(/C=N/NC(=O)NC2CCCCC2)o1	i	0%	-6%	-2%	i	-1%
CC(C)CC(=O)NN(C)c1nc(-c2ccccc2)nnc1C(F)(F)F	i	-3%	-3%	9%	i	-18%
Cc1ccc(Cl)cc1-n1nnc(-c2nc(-c3ccc4c(c3)OCO4)no2)c1C	i	x	x	x	i	13%
COc1ccc(/C=N\NC(=O)c2ccccc2Br)cc1COc1ccccc1	i	0%	u	-4%	i	-28%
CCC(=O)N1CCN(c2ccnc3cc(Cl)ccc23)CC1	i	-2%	-5%	2%	i	-2%
Cc1ccc(-c2nnc(SCCC(=O)Nc3ccccc3)n2C)cc1	i	x	x	x	i	x
O=C(OCCN1C(=O)c2cccc3c(N4CCOCC4)ccc(c23)C1=O)c1cccc(Cl)c1	u	u	u	2%	13µM*	11%
CCCCc1ccc(NC(=O)CSc2nc(=O)n(CCN(C)C)c3c2CCC3)cc1	i	0%	u	u	u	3%
O=C(CN1C(=O)CCSc2ccccc21)Nc1ccc2c(c1)OCO2	18µM*	-4%	1%	-2%	i	-9%
CCCCCOc1ccc(Br)cc1CSC(=N)N	9.2µM*	0%	u	u	12µM*	3%
CC1=C(C(=O)Nc2ccccc2F)C(c2ccsc2)C2=C(CC(C)(C)CC2=O)N1 (configuration not stated)	i	1%	u	102%	u	2%
Cc1ccccc1C(=O)NCCSc1ccccc1	i	-2%	-10%	5%	i	28%
N[C@@H](Cn1ccc(=O)n(Cc2ccccc2C(=O)O)c1=O)C(=O)O	x	x	x	x	x	-178%[56.9 µM]
